# rCAG binder = binders of r(CAG) RNA repeats, primary screen, biochemical, fluorescence. 370,000 tested, 1.3% active. inhibition, % at 3 µM. r(CAG) RNA repeat, TO-PRO-1 dye displacement fluorescence;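 active = inhibition above the plate cutoff, the mean of all test compounds on that plate plus 3 SD, cut at about 35% in these data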;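 also: higher means more dye released from RNA so lower well fluorescence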
# MPTP block = mitochondrial permeability transition pore inhibitors, primary screen, biochemical, isolated mouse mitochondria, absorbance. Ca2+ swelling absorbance, 30 min. inhibition, % at 10 µM. AID 602449, 2012. 360,000 tested, 1.4% active;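 active = inhibition of 50% or more, scaled per plate between neutral and stimulator controls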
# FAS TE block = FAS thioesterase domain inhibitors, primary screen, biochemical, fluorescence intensity, uHTS; Fatty acid synthase (Homo sapiens), P49327; recombinant FAS-TE, OMFH fluorogenic substrate, fluorescence endpoint; inhibition, % at 15 µM; 360,000 tested, 0.67% active; AID 602261, 2012;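 active = compounds whose normalised, plate-corrected inhibition of enzyme fluorescence in the single-dose primary screen is 50% or more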
# Myeloid diff MLP = induction of myeloid progenitor differentiation, primary screen, cell-based, flow cytometry, MLPCN library. ER-HoxA9 myeloid progenitors, lysozyme-GFP differentiation. calls only at 10 µM. 360,000 tested, 1% active;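 active = normalized GFP-positive differentiation at or above the plate's own cutoff, the solvent-only control mean plus 3 SD; inconclusive = no clear call, values can overlap the other calls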;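 also: cells exposed to compound for four days before flow analysis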
# NR3A LBD binder = binders of NR3A ligand-binding domain, primary screen, biophysical, differential scanning fluorimetry, uHTS | Glutamate receptor ionotropic, NMDA 3A (GRIN3A) ligand-binding domain | NR3A LBD differential scanning fluorimetry, Tm shift; 0% = protein alone, 100% = glycine-bound protein | Tm shift relative to glycine control, % at 25 µM | 340,000 tested, 2.5% active;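 active = melting temperature shift of at least 10% of the positive control shift, at one fixed dose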
# Numbers stand for hits; – = inactive; ? = inconclusive; · = not tested or not shown; + = active, no number. Rows were chosen to be rich in hits. Some 5.7% of all compounds tested hit in one or more screens of this group.
SMILES,rCAG binder,MPTP block,FAS TE block,Myeloid diff MLP,NR3A LBD binder
Cc1cc(NC(=O)CS(=O)(=O)c2cn(Cc3cccc(Br)c3)c3ccccc23)no1,–,–,–,–,·
O=C1NC(c2ccccc2)=C(c2nc3ccccc3s2)C(c2ccc(O)cc2)N1 (stereo not given),·,–,–,+,–
CCN(CC)CCN(C(=O)c1ccc2ccccc2c1)c1nc2cc3c(cc2s1)OCO3,–,–,–,–,–
CN1/C(=C\C=N\NC(=O)c2ccc(O)cc2)C(C)(C)c2ccccc21,–,–,–,+,–
CCCC(=O)N(c1ccc(OCC)cc1)S(=O)(=O)c1ccc2c3c(cccc13)C(=O)N2C,–,–,–,+,–
CCOC(=O)c1c(NC(=O)c2ccc(Cl)cc2)csc1C,–,–,–,–,18
Cc1ccc2nc(/C(C#N)=N/O)[nH]c2c1,–,–,–,–,–
c1cnc2nc3c4ccccc4c4ccccc4c3nc2c1,–,–,–,+,–
COc1ccc(NC(=O)CN(C)Cc2cccs2)cc1Cl,–,–,–,?,–
CC(C)C[C@H](NC(=O)C1(c2ccccc2)CCN(C(=O)[C@H]2CSCN2C(=O)OC(C)(C)C)CC1)C(=O)O,–,–,–,–,14
O=C(CN1C(=O)C2CCCCC2C1=O)N1CCN(c2ccccc2)CC1 (stereo not given),–,–,–,–,–
CC(C)n1cc(-c2nc(C(=O)NN)cs2)c(=O)n(Cc2ccccc2)c1=O,–,–,–,+,–
O=C(Nc1cccc(S(=O)(=O)c2cccc(NC(=O)c3ccco3)c2)c1)c1ccco1,–,–,–,–,35
CCN(CC)S(=O)(=O)c1ccc(N/N=C/c2ccc(O)cc2O)nc1,–,–,–,–,24
Cc1cn2c(=O)c3ncn(C4OC(CO)C(O)C4O)c3n(C)c2n1 (stereo not given),–,·,·,·,·
O=C(N/N=C/c1ccc2c(c1)OCO2)c1ccc(NC(=O)c2ccccc2Cl)cc1,–,–,–,–,22
Cn1c(=O)[nH]c(=O)c2c1nc(NCc1ccccc1)n2CC(O)c1ccccc1 (stereo not given),–,–,–,–,11
O=C(CCCCCNC(=O)c1ccccc1Cl)N/N=C/c1ccco1,–,–,–,–,–
Cc1ccc(SCCC(=O)N/N=C/c2cccnc2)cc1,–,–,–,–,–
CN1C[C@@H]2[C@@H]3C(=O)N(Cc4ccccc4)C(=O)[C@@H]3[C@](Cc3ccccc3)(C1=O)N2C(=O)c1ccc(Cl)cc1,–,–,–,–,–
C#CCOCCOCCOCCNc1nc(N2CCN(C(=O)[C@H](C(C)C)n3cc(CCO)nn3)CC2)nc(N2CCN(C(=O)[C@H]([C@@H](C)CC)n3cc(CCCCN)nn3)CC2)n1,–,–,–,–,–
Cc1ccc2cc(NC(=O)c3cccc(F)c3)ccc2n1,–,–,–,–,–
Cc1ccc(CN(CC(=O)NCc2ccc3c(c2)OCO3)C(=O)c2csnn2)cc1,–,–,–,+,–
CC(=O)Nc1ccc(NS(=O)(=O)c2ccc3ccccc3c2)cc1,–,–,–,+,–
CN(C)C(/C=C/Nc1ccc([N+](=O)[O-])cc1)=C(C#N)C#N,–,–,–,–,17.9
SMILES,rCAG binder,MPTP block,FAS TE block,Myeloid diff MLP,NR3A LBD binder
CCn1c(-c2ccccc2)csc1=Nc1ccc(O)cc1,–,–,–,+,–
COC(=O)C[C@@H]1C[C@H]2c3cc(NS(C)(=O)=O)ccc3O[C@H]2[C@H](CO)O1,–,–,–,–,·
CCCCSCc1ccc(C(=O)O)o1,–,–,–,+,–
CN1/C(=C\C(=O)C(F)F)C(C)(C)c2ccccc21,–,–,–,–,–
CC1(C)Cc2c(cnn2-c2ccccc2)C(NC(=O)CCCn2cncn2)C1 (stereo not given),–,–,–,–,–
O=C(CSc1nnc(NC(=O)C2CC2)s1)Nc1ccc(F)cc1,–,–,–,–,14
O=S1(=O)c2c(NCc3ccco3)cccc2Oc2ccccc2CN1Cc1cn(Cc2ccccc2C(F)(F)F)nn1,–,·,·,·,·
Cc1ccc2[nH]c(=O)c(C(c3nnnn3CC3CCCO3)N3CCCc4ccccc43)cc2c1 (stereo not given),–,–,–,–,19
Cc1ccc(N2NC(=O)/C(=C/c3ccc(-c4ccc(Cl)c(C(=O)O)c4)o3)C2=O)cc1C,–,–,–,–,–
CN(C)c1ccc(/C=N/NC(=O)c2ccc(NC(=O)c3ccccc3)cc2)cc1,–,–,–,–,19
CC(=O)n1cc(CO)c2ccccc21,–,–,–,–,–
CC1(C)Cc2ccccc2C2CC(O)C(=O)N21 (stereo not given),–,–,–,+,–
CCOC(=O)[C@@]12CCC3=C1N(CCC3)C(=O)[C@H](CC(=O)NCc1cccs1)C2,–,·,·,·,·
O=C(COc1ccc2ccccc2c1)Nc1ccc(Br)cc1C(=O)O,–,–,–,–,–
Cc1nnc(SCC(=O)Nc2ccc([N+](=O)[O-])cc2)n1CC1CCCO1 (stereo not given),–,–,–,–,–
COC(=O)C1=C(C)N(Cc2cccc(C(F)(F)F)c2)C(=NCc2ccc3c(c2)OCO3)NC1c1ccc(Cl)cc1 (stereo not given),–,·,·,·,·
CCOC(=O)N1CCN(C(=O)c2cc(COc3cccc(C(F)(F)F)c3)on2)CC1,–,–,–,–,25
NC(=O)COC(=O)CC1CC2CCC1C2 (stereo not given),–,–,–,–,–
CN(CCNC(=O)C1CCN(c2ncnc3c2nc2n3CCCCC2)CC1)Cc1ccccc1,–,–,–,+,–
CCNC(=S)N1CCN(c2nc(-c3cccc(OC)c3)cs2)CC1,–,–,–,–,19
Cc1ccccc1CN1CCCCC(NC(=O)C2CCCC2)C1=O (stereo not given),–,·,·,·,·
O=C(c1ccc(Cl)c([N+](=O)[O-])c1)N(Cc1ccco1)C1CCS(=O)(=O)C1 (stereo not given),–,–,–,+,–
C[C@@H]1ON(C)[C@H]2C[C@H]3c4[nH]c5cccc(-c6ccccc6F)c5c4CCN3C(=O)[C@@H]12,–,·,·,·,·
CCC(C)Sc1cc(-c2nc3cc(C)ccn3c2NC2CCCCC2)ccc1OC (stereo not given),–,–,–,+,–
C=CCN=C1NC(c2ccccc2)C(C(=O)OC)=C(C)N1C (stereo not given),–,·,·,·,·
O=C(CCC(=O)c1cccs1)c1cccs1,–,–,–,+,–
C=CCNC(=O)Nc1ccc2c(c1)[C@@]1(CC(=O)N(CC(C)C)C1c1ccccc1)C(=O)N2C (stereo not given in full),–,·,·,·,·
COc1ccc(OC)c(/C=C2\SC(=S)N(N3CCOCC3)C2=O)c1,–,–,–,–,–
